This note sets out measurements from PubChem BioAssay.

In experiment [1] the test system is Human papillomavirus type 1a protein E7 (residues 44-93). Description: HPV1a E7 fragment binders on microarrays, primary screen, biochemical, small-molecule microarray, residues 44-93, 635 nm fluorescence (AID 1108).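 Further: E7 fragment applied at 1 µg/mL in TBST for 1 h at 4 C; score combines spot fluorescence with its signal to noise ratio.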 The conditions noted are these: small-molecule microarray binding, fluorescence 635 nm; higher = more signal.
Experiment [2] in a line: modulators of HCV replicon luciferase signal, primary screen, HCV replication inhibitor project, Huh7 cells, luciferase reporter (AID 1109).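 Further: huh7 hepatoma cells harbouring a luciferase neomycin HCV replicon reporter; luciferase luminescence as measure of HCV replicon replication; test concentration not given here.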 The following applies: 48 h, higher = more signal.
For experiment [3], the target named is Left-right determination factor 2 (Homo sapiens) (UniProt O00292). Briefly: LEFTY2 binders on small-molecule microarrays, primary screen, biochemical, small-molecule microarray, 635 nm fluorescence scan (AID 1110). The conditions noted are these: LEFTY2 binding, higher = more signal.
Left-right determination factor 2 (Homo sapiens), sequence (O00292 whole entry, looked up): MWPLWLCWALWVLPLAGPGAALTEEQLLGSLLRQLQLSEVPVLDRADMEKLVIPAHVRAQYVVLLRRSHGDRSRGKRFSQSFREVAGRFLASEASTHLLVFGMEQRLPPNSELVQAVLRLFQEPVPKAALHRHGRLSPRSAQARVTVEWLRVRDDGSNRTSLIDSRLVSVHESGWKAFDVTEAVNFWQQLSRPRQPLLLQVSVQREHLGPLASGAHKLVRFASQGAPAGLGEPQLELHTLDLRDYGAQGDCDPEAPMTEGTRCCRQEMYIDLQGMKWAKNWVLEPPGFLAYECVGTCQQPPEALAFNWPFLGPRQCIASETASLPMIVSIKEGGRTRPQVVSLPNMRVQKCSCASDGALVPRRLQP
Experiment [4] addresses Calmodulin-1 (Homo sapiens) (UniProt P0DP23). Briefly: CALM1 binders on microarrays, EGTA buffer, profiling panel, biochemical, small-molecule microarray, Cy5-labelled CALM1 (AID 1111).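 Further: labelled calmodulin applied in Tris saline Tween buffer holding calcium plus EGTA and DTT.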 The conditions noted are these: Cy5-CALM1 binding fluorescence, higher = more signal.
For experiment [5] the target is unchanged. Description: calcium-bound CALM1 binders on microarrays, profiling panel, artefact control for SMM control-protein annotation, biochemical, small-molecule microarray, Cy5-labelled CALM1, plus calcium (AID 1112).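 Further: score merges spot fluorescence with signal to noise from triplicate slides.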 The following applies: Cy5-CALM1 binding fluorescence, higher = more signal.
Experiment [6] is described as follows: small-molecule microarray binders of probe aWnt5a, primary screen, biochemical, biotinylated probe, 635/667 nm fluorescence (AID 1113).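 Further: score merges 667 nm fluorescence intensity with signal-to-noise per printed feature.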 The following applies: higher = more signal.
The nature of experiment [7]: small-molecule microarray binders of probe aShh, primary screen, biochemical, biotinylated probe, 635/667 nm fluorescence (AID 1114).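 Further: probe is biotin-labelled aShh protein from a stem cell growth factor screen; measures binding of labelled protein to compounds printed on the slide; score merges feature fluorescence at 667 nm with signal-to-noise.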 The following applies: higher = more signal.
A short description of experiment [8]: small-molecule microarray binders of probe aNog, primary screen, biochemical, biotinylated probe, 635/667 nm fluorescence (AID 1115).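 Further: probe is biotinylated aNog protein used at 0.15 µg/mL for 1 h at 4 C; z-score combines 667 nm fluorescence of each spot with its signal to noise.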 The following applies: higher = more signal.
Experiment [9] concerns the target Torsin-1A-interacting protein 1 (Homo sapiens) (UniProt Q5JTV8). Description: LAP1 binders from COS7 cell lysate, primary screen, small-molecule microarray, 635/667 nm fluorescence (AID 1116). The conditions noted are these: COS7-hLAP1 lysate binding, 635 nm fluorescence, higher = more signal.
Experiment [10] addresses Alpha-bungarotoxin (Bungarus multicinctus) (UniProt P60615). Briefly: alpha-bungarotoxin binders on microarray, profiling panel, artefact control for SMM control protein annotation, biochemical, small-molecule microarray, Alexa647 label, 635/667 nm fluorescence (AID 1117). The following applies: alpha-BTX-A647 binding fluorescence, higher = more signal.

Torsin-1A-interacting protein 1 (Homo sapiens), sequence (Q5JTV8 whole entry, looked up): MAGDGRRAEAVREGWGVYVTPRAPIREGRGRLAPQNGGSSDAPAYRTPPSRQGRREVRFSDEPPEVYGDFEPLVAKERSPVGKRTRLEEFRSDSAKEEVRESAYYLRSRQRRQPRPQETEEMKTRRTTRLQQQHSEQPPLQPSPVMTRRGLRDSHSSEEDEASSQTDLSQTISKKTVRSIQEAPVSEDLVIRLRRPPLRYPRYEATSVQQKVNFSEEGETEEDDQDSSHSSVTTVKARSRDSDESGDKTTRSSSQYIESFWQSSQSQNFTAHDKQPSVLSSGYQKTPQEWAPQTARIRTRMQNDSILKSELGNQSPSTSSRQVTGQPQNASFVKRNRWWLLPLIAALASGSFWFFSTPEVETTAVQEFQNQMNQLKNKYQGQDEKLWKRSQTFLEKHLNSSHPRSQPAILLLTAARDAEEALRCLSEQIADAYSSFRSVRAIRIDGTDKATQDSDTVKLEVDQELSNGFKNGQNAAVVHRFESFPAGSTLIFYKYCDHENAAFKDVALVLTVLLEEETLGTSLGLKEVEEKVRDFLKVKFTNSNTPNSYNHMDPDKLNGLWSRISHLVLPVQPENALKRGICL
Alpha-bungarotoxin (Bungarus multicinctus), sequence (P60615 whole entry, looked up): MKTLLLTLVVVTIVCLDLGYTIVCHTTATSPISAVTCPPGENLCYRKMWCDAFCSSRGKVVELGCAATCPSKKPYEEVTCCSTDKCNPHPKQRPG

With `COc1ccc([Si](C)(C)[C@H]2[C@H](CCn3cc([C@H](O)c4ccccc4)nn3)O[C@@]3(C(=O)N(Cc4ccc(N5CCOC5=O)cc4)c4ccccc43)[C@@H]2C)cc1`, the composite z-score is -0.873 in [1]; -0.849 in [3]; 0.287 in experiment [4]; 0.481 in experiment [5]; -0.176 in experiment [6]; -0.138 in [7]. Also, the figures for the composite z-score in experiment [8], in experiment [9] and in experiment [10] were -0.1, -0.833 and -0.374, respectively. In addition, the z-score in experiment [2] is -2.21.
Regarding `CC=CC(O)C1C=CC2C(=O)N(C)C(=O)C2N1N1CCCCC1` (stereo not given), the composite z-score in experiment [1] was 1.15; in experiment [3], 0.364; in [4], 1.41; in [5] it was 0.127; in [6], 0.0559; in experiment [7], -0.151. The composite z-score is -0.39 in [8], 0.923 in experiment [9] and 1.1 in [10]. The compound further gave a z-score in [2] of 0.121.
As to `C=CCN1Cc2ccccc2C[C@@]2(N=C(c3ccc(OCCCO)cc3)O[C@H]2c2ccccc2)C1=O`, the composite z-score was 1.46 in [1]; 0.473 in [3]; 2.97 in experiment [4]; -0.398 in [5]; 0.0873 in experiment [6]; 0.19 in experiment [7]. Further, the composite z-score in [8] was -0.179; in experiment [9], 1.2; in experiment [10], 1.15. This compound came in with a z-score in experiment [2] of -3.08.
As for `CN1C(=O)C2C=CC(C(O)C3CCCCC3)N(N3CCCCC3)C2C1=O` (stereo not given), the composite z-score in [1] is 1.47; in [3], 0.194; in experiment [4], 0.407; in experiment [5], -0.331; in [6], 0.164; in [7] it was 0.109. Moreover, the composite z-score was 1.31 in experiment [8], 1.4 in [9] and 1.66 in [10]. The compound further returned a z-score in [2] of -0.306.
In the case of `CC(C)N1C(=O)[C@@]2(c3ccc([N+](=O)[O-])cc3)CC(=O)N(C3CCCCC3)[C@@H]2c2ccc(CO)cc21`, the composite z-score in experiment [1] was -0.242; in [3], 0.11; in [4], -0.561; in experiment [5], -0.593; in experiment [6], -0.1; in [7], -0.0553. Further, the composite z-score in experiment [8] was -0.305; in experiment [9] it was 0.214; in experiment [10] it was 0.329. For the same compound, the z-score in experiment [2] turned out to be 0.711.
Consider `CCOC(=O)C1=CC[C@@H](c2ccccc2)N(S(=O)(=O)c2ccc(C)cc2)C1`, for which the composite z-score is 0.493 in experiment [1]; -0.0161 in experiment [3]; -0.11 in [4]; -0.374 in [5]; -0.0459 in experiment [6]; 0.485 in experiment [7]. Besides, the composite z-score in experiment [8] turned out to be 0.005; in experiment [9] it was 0.127; in [10], 0.329. The compound also returned a z-score in experiment [2] of -2.23.
Consider `O=C1O[C@@H](c2ccccc2)[C@@H](c2ccccc2)N2[C@@H](c3ccccc3OCCO)[C@]3(C(=O)Nc4ccc(C#CCCO)cc43)[C@@H](C(=O)Nc3nc4ccccc4s3)[C@H]12`, for which the composite z-score in [1] was -0.503; in [3], 1.02; in experiment [4], 1.7; in experiment [5], 0.64; in [6], -0.0572; in experiment [7], -0.289. Moreover, the results for the composite z-score in [8], in experiment [9] and in experiment [10] were -0.523, 0.326 and 1.82, respectively. The compound also yielded a z-score in experiment [2] of -2.12.
As for `C=CC[C@@]1(C(=O)O)N=C(c2ccc(OCCCO)cc2)O[C@@H]1c1ccccc1`, the composite z-score in experiment [1] is 1.35; in experiment [3] it was -1.5; in experiment [4], -0.815; in experiment [5], -1.41; in experiment [6], 0.499; in experiment [7], 0.265. Further, the composite z-score in experiment [8] is 2.02; in experiment [9], 4.53; in experiment [10], 2.51. In addition, the z-score in experiment [2] was found to be 0.0165.
With `CC(C)N1CC=CC23O[C@@H]4C=CCOC(=O)[C@@H]4[C@H]2C(=O)N(C(C)CO)[C@@H]3C1=O` (stereo not given in full), the composite z-score in experiment [1] is -0.913; in [3], -1.76; in [4], -0.0212; in [5], -0.123; in [6], -0.196; in experiment [7], 0.0278. Moreover, the composite z-score in experiment [8] is 0.141; in experiment [9] it was -0.606; in experiment [10], -0.127. Besides, the z-score in [2] came to 0.187.
With `COC(=O)C(CC#Cc1ccc2c(c1)[C@]1(C(=O)N2)[C@H](C(=O)O)[C@H]2C(=O)O[C@H](c3ccccc3)[C@H](c3ccccc3)N2[C@@H]1c1ccccc1OCCO)C(=O)OC`, the composite z-score in [1] is 0.851; in [3], 0.445; in experiment [4], 1.62; in experiment [5], 0.369; in [6], -0.001; in experiment [7] it was 0.108. Further, the composite z-score in [8] was 0.767; in experiment [9], 1.1; in experiment [10], 1.79. In addition, in experiment [2], the z-score was -2.04.
In the case of `CN(C)C(=O)[C@]1(CCC(=O)OC(C)(C)C)N=C(c2ccc(OCCCO)cc2)O[C@@H]1c1ccccc1`, the composite z-score in experiment [1] came out at 1.17; in experiment [3], 0.119; in experiment [4], 0.989; in experiment [5] it was 0.744; in [6], 0.14; in [7] it was 0.0793. The composite z-score is 0.289 in [8], 2.76 in experiment [9] and 0.654 in [10]. The z-score in [2] was determined as 0.381.
Regarding `CCOC(=O)C[C@H]1[C@H](OC(=O)Cc2ccc3c(c2)OCO3)[C@@H](NC(=O)C2CCCCC2)c2cc(OCCCO)ccc2N1C(=O)c1ccc2ccccc2n1`, the composite z-score is 1.33 in experiment [1]; 0.924 in experiment [3]; 0.0105 in experiment [4]; -0.896 in experiment [5]; -0.1 in [6]; -0.164 in experiment [7]. Further, the values for the composite z-score in experiment [8], in experiment [9] and in experiment [10] were 0.0862, 0.746 and 0.663, respectively. For the same compound, the z-score in experiment [2] is -1.27.
Regarding `O=C1O[C@@H](c2ccccc2)[C@@H](c2ccccc2)N2[C@@H](c3ccccc3OCCO)[C@]3(C(=O)Nc4ccc(C#CCCO)cc43)[C@@H](C(=O)N3CCN(c4ncccn4)CC3)[C@H]12`, the composite z-score is 1.39 in experiment [1]; -0.0407 in [3]; 1.15 in experiment [4]; 0.27 in experiment [5]; -0.096 in experiment [6]; -0.16 in [7]. The composite z-score in experiment [8] was -0.332; in experiment [9] it was 0.744; in experiment [10] it was 1.23. Further, the z-score in experiment [2] was -1.71.
As for `C=C[C@H](COC(C)=O)NS(=O)(=O)c1ccc(Br)cc1`, the composite z-score is -0.292 in [1]; 0.0605 in experiment [3]; -0.173 in experiment [4]; -0.766 in [5]; -0.0721 in experiment [6]; 0.0121 in [7]. Further, the composite z-score in experiment [8] was -0.219; in experiment [9] it was 0.168; in experiment [10], 0.0669. The same compound yielded a z-score in experiment [2] of 0.55.
Take `CCOc1cc(C(O)C2C=CC3C(=O)N(C)C(=O)C3N2N2CCCCC2)ccc1O` (stereo not given): the composite z-score is 0.0912 in experiment [1]; 0.298 in experiment [3]; -0.0003 in [4]; -0.393 in experiment [5]; 0.0173 in experiment [6]; 0.199 in [7]. Besides, the composite z-score in [8] was 0.243; in experiment [9], -0.283; in [10], 0.676. For the same compound, the z-score in [2] amounted to 0.403.
For `O=C1C2C=CC(C(O)c3cc(C(F)(F)F)cc(C(F)(F)F)c3)N(Nc3ccc([N+](=O)[O-])cc3)C2C(=O)N1c1ccccc1` (stereo not given), the composite z-score was 1.42 in experiment [1]; 0.511 in [3]; 1.65 in experiment [4]; 0.311 in experiment [5]; 0.055 in experiment [6]; -0.224 in [7]. Further, the values for the composite z-score in experiment [8], in [9] and in experiment [10] were 0.605, 0.185 and 1.59, respectively. Also, the z-score in experiment [2] is -3.71.
As for `O=C1O[C@@H](c2ccccc2)[C@@H](c2ccccc2)N2[C@@H](c3ccc(O)cc3)[C@]3(C(=O)Nc4ccc(C#CCCO)cc43)[C@@H](C(=O)Nc3nc4ccccc4s3)[C@H]12`, the composite z-score in experiment [1] was 1.23; in experiment [3] it was 0.173; in experiment [4] it was 0.289; in experiment [5], -0.331; in experiment [6], -0.0405; in experiment [7], 0.108. In addition, the composite z-score in experiment [8] is 0.128; in experiment [9] it was 1.2; in experiment [10] it was 1.66. In experiment [2], this compound came in with a z-score of -0.0469.
